Screening results: PubChem, several laboratories
PfHsp40 yeast – rescue of PfHsp40-mediated yeast toxicity; S. cerevisiae expressing PfHsp40, growth rescue, ATP luminescence; growth rescue, % at 12.5 µM; AID 504582; hit rate 0.68% among 340,000; in the data active = growth rescue above about 28%, passing the limit was not always enough; inconclusive = no clear call, values can overlap the other calls;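 note: yeast W303a lacking pdr1 and pdr3 grown in galactose medium; growth measured after three days at 30 °C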
CCHFV vOTU inh – CCHFV vOTU protease inhibition; inhibition, % at 11.5 µM; Pep-AMC fluorescence; hit rate 0.55% among 370,000; in the data active = inhibition above about 30%; note: 0% = vehicle wells with enzyme and 100% = no enzyme wells
PrPC TRFRET – inhibitors of human cell surface prion protein PrPC | AID 720596 | TR-FRET read-out | P04156 | hit rate 0.43% among 370,000 | inhibition, % at 13.8 µM; in the data active = inhibition above about 24%; note: 0% = median of the test wells and 100% = reference compound wells
BJeLR lethal – kills HRASV12-expressing BJeLR cells | inhibition, % (concentration not given with the values) | BJeLR (HRASV12) viability, CellTiter-Glo ATP luminescence, 48 h | hit rate 0.17% among 300,000; in the data active = inhibition above about 50%; inconclusive = no clear call, values can overlap the other calls
Yp Topo-I inh – Y. pestis Topo-I inhibition via cleavage products; Y. pestis Topo-I cleavage product accumulation, plate reader; activity, % at 10 µM; hit rate 0.064% among 360,000; AID 504884; in the data active = activity above about 50%, passing the limit was not always enough; inconclusive = no clear call, values can overlap the other calls
PrP UTR inh – inhibition of PrP 5' UTR reporter expression. cell-based PrP 5' UTR mRNA reporter, plate reader. inhibition, % (test concentration not listed). hit rate 0.35% among 340,000. AID 488862; in the data active = inhibition above about 52%; note: 0 = median of the neutral control wells
PrP UTR cherry – prion 5' UTR mRNA inhibition, cherry-pick retest | AID 504592 | hit rate 48% among 1,100 | inhibition, % at 2.5 µM | cell-based prion protein 5' UTR reporter, plate reader | shares compounds with PrP UTR inh; in the data active = inhibition above about 54%; inconclusive = no clear call, values can overlap the other calls
Active calls of the source: *; ? = inconclusive; . = not tested or not shown. The list is not random: actives were taken first. Their share in the collection is about 2%.

SMILES	PfHsp40 yeast	CCHFV vOTU inh	PrPC TRFRET	BJeLR lethal	Yp Topo-I inh	PrP UTR inh	PrP UTR cherry
CN(C)S(=O)(=O)c1ccc(C(=O)NCC2CC2(Cl)Cl)cc1 (stereo not drawn)	-1	4	4	0	0	63*	17
Cc1cccc(NC(=O)CN2C(=O)N/C(=C\c3ccccc3OCc3ccc(C(=O)O)cc3)C2=O)c1	-1	11	-9	1	15	-19	.
Cn1c(=O)c2c(nc(CN3CCN(c4ccccc4F)CC3)n2CCCc2ccccc2)n(C)c1=O	-1	-5	0	-11	-3	83*	-3
Cc1nc(N)nc(N)c1-c1ccc(Cl)c(Cl)c1	1	-12	1	.	-2	58*	9
Cc1ccc(CN2C(=O)S/C(=C\c3ccccc3OCC(=O)O)C2=O)cc1	2	23	-7	13	-2	81*	-15
CN1C2=N[C@@H](c3ccc4c(c3)OCO4)CC(=O)N2/C(=C\c2ccccc2)[C@@H]1c1ccccc1	.	.	11	.	.	.	.
O=C(C(=O)N1CCN(S(=O)(=O)c2ccc(F)cc2)CC1)c1cccc(C(F)(F)F)c1	.	1	4	.	.	.	.
C[C@H]1[C@@H](OS(=O)(=O)O)C[C@@H]2C[C@H]([C@@H](O)c3cc(=O)[nH]c(=O)[nH]3)NC3=NC[C@H]1N32	.	.	.	.	4	61*	66*
O=C(CNc1nnnn1-c1ccccc1)N1CCCC1	.	-6	-2	.	.	.	.
CC(C)c1ccc(OCC(=O)NNC(=O)c2cnccn2)cc1	1	2	-5	6	-2	62*	3
CCOC(=O)C1(CCc2ccccc2)CCN(C(=O)CCn2cncn2)CC1	0	-12	-1	-2	11	81*	-48
O=S1(=O)CC2c3ccc(F)cc3CN2CN1C1CCCC1 (stereo not drawn)	.	12	-9	.	.	.	.
O=C(Nc1ccc(C(F)(F)F)cc1)OC1CCC12CCC(c1ccccc1)CC2 (stereo not drawn)	.	2	0	.	.	.	.
Cc1cccc(NC(=O)C2CCN(c3nnc(-n4cccc4)s3)CC2)c1C	.	7	10	.	.	.	.
COc1ccc(-c2cc(-c3nnc(SCC(=O)Nc4ccc(OCc5ccccc5)cc4)n3N)[nH]n2)cc1	.	-1	1	.	.	.	.
CC1=C([N+](=O)[O-])C(c2cccc(Br)c2)C2=C(N1)c1ccccc1C2=O (stereo not drawn)	-1	4	-3	29	-27	54*	71*
CC(=O)c1c(C)[nH]c(C(=O)COC(=O)CCCOc2ccccc2)c1C	0	6	-6	0	-1	58*	?
O=C(COc1cccc(C(F)(F)F)c1)NNC(=O)c1ccc(=O)[nH]c1	0	1	2	.	1	65*	6
Cc1ccc(NC(=O)CN(C)C(=O)C2COc3ccccc3O2)cc1 (stereo not drawn)	0	10	-1	-6	-3	75*	-9
c1ccc(CC(Nc2cccnc2)c2ccccc2)cc1 (stereo not drawn)	.	19	0	.	.	.	.
O=C(c1ccccc1Oc1ccccc1)N1CCC(Oc2cccnc2)CC1	.	-1	-3	.	.	.	.
CCOc1ccc(NC(=O)c2cc3c(C)nc4ccccc4c3o2)cc1	-1	6	10	22	10	62*	14
COC(=O)[C@]12C[C@H](CC(=O)N3CCOCC3)C(=O)N(Cc3cccc4ccccc34)C1=C[C@H](C1CCCC1)O[C@@H]2C	.	2	3	.	.	.	.
CC1CCc2nc(NC(=O)c3ccco3)sc2C1 (stereo not drawn)	0	6	1	2	4	57*	54*
